In PubChem BioAssay (NCATS):
“And” between values parts separate entries of the source, which are not always exact repeats. Equal values may be shown once. Records with an inconclusive call do not appear. The source made the active and inactive calls. Unless noted, calls follow the shape of the dose curve; as a rule, active = well fitted curve in the direction sought with a large enough effect; inconclusive = small, poorly fitted or top-dose-only effect, or another doubt; inactive = no such curve, though single readings can be large; an effect the other way counts as inactive or inconclusive.

Experiments:
[1] = Cell Viability - BJ (AID 421; calls by dose curve;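 also: potency is read from the fitted curve at half-maximal effect; cells exposed to compound for 40 hours at 37 °C before readout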); settings: BJ fibroblast viability, qHTS
Method in brief: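 Cytotoxicity as drop in intracellular ATP (CellTiter-Glo, 20 min RT) after 40 hr compound exposure of BJ fibroblasts at 37 °C. Titrations scaled between DMSO and 100 uM tamoxifen, Hill-fitted for AC50.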

[2] = Cell Viability - HUV-EC-C (AID 542); settings: HUV-EC-C endothelial cell viability, qHTS; series mostly up to 92.2 µM; also: % is scaled to controls: 0 for no effect and ±100 for the full control effect; nearly all actives have a fitted effect of over 35% in size
Method in brief: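 HUV-EC-C normal human vascular endothelial cells, 1000 cells/well, pre-incubated 5 hr at 37 °C, then exposed to compounds for 40 hr at 37 °C in complete medium. Viability measured as intracellular ATP by CellTiter-Glo luminescence; AC50 from Hill fits.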

[3] = Cellular Toxicity (caspase-3) HUV-EC-C (AID 656); settings: HUV-EC-C cells, caspase-3 activation (apoptosis), vehicle = 0, 100 µM tamoxifen = 100%; series mostly up to 92.2 µM
Method in brief: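 HUV-EC-C cells (1000/well) in complete medium, compound-treated 16 h at 37 °C; caspase-3/7 activity read by Caspase-Glo 3/7 luminescence. Normalized to DMSO (basal) and 100 uM tamoxifen (100%); AC50 from Hill-equation concentration-response fits.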

[4] = Cellular Toxicity (caspase-3) MRC-5 (AID 659); settings: MRC-5 cells, luminescence, normalized: DMSO 0%, 10 µM staurosporine 100%; series mostly up to 91.7 µM
Method in brief: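 Concentration-dependent caspase 3/7 activation is measured in human normal lung fibroblasts (MRC-5) following 16-hour treatment. AC50 values come from standard Hill-equation modeling of luminescence normalized to DMSO and 10 uM staurosporine.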

[5] = Cellular Toxicity (caspase-3) Mesangial (AID 660); settings: mesangial cells, normalized: DMSO 0%, 100 µM tamoxifen 100%; series mostly up to 91.7 µM;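 also: cells exposed to compound for 16 h before the caspase read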
Method in brief: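 Human renal glomerular mesangial cells (1000/well) were treated with compounds for 16 h at 37 °C in complete medium, then caspase 3/7 activity was read by Caspase-Glo luminescence. Data were normalized to DMSO and 100 uM tamoxifen; AC50 from Hill fits.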

[6] = Cellular Toxicity (caspase-3) SK-N-SH (AID 661); settings: SK-N-SH caspase-3 activation, qHTS; series mostly up to 91.7 µM
Method in brief: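 SK-N-SH human neuroblastoma cells (1500/well) were treated with compounds for 16 hr at 37 °C in complete medium; caspase 3/7 activity was read by Caspase-Glo luminescence. AC50 came from Hill fits of data normalized to DMSO and 10 uM staurosporine.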

[7] = Cellular Toxicity (caspase-3) Hek293 (AID 664); settings: HEK293 caspase-3 activation, DMSO = 0%, 100 µM tamoxifen = 100%; at 92.2 µM (top of the series);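 also: cells exposed to compound for 16 h at 37 °C before readout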
Method in brief: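 HEK293 cells were exposed to compounds in complete medium for 16 hr at 37 °C, then caspase-3/7 activity was read by Caspase-Glo 3/7 luminescence after 20 min at room temperature. Data normalized to DMSO and 100 uM tamoxifen; AC50 from Hill fits.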

[8] = Cellular Toxicity (caspase-3) NIH 3T3 (AID 666); settings: NIH 3T3 caspase-3 activation, apoptosis/toxicity; series mostly up to 92.2 µM;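 also: caspase signal read after 16 h compound exposure; 0% = DMSO basal and 100% = 100 µM tamoxifen stimulation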
Method in brief: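 Mouse NIH 3T3 fibroblasts (1000 cells/well) were treated with compound for 16 hr at 37°C in complete medium; caspase-3/7 activity was read by Caspase-Glo luminescence. Normalized to DMSO and 100 uM tamoxifen; AC50 from Hill fits.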

[9] = MultiTox-Fluor Cytotoxicity Assay - LYMP1-001 - Dead Cells (AID 946); settings: LYMP1-001 lymphoblastoid cells, dead-cell protease fluorescence; series mostly up to 92.2 µM
Method in brief: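 Cytotoxicity as increased dead-cell protease fluorescence (bis-AAF-R110, 485/520 nm), read 60 min after MultiTox-Fluor reagent. Human lymphoblastoid line exposed 16 h; Hill-fitted AC50, with DMSO as 0% and 15 uM tetraoctylammonium bromide as 100%.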

[10] = Cell Viability - LYMP1-002 - Assay at 16 hr (AID 948); settings: LYMP1-002 lymphoblastoid cell viability; series mostly up to 92.2 µM;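 also: 0% = DMSO alone and full effect = 92 µM tetraoctylammonium bromide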
Method in brief: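 LYMP1-002 human lymphoblastoid cells, 2500/well, were treated with compounds for 16 hr at 37 C in complete medium. Viability was read as intracellular ATP by CellTiter-Glo luminescence, and AC50 was derived from a Hill fit to concentration-response data.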

[11] = MultiTox-Fluor Cytotoxicity Assay - LYMP1-003 - Live Cells (AID 962); settings: LYMP1-003 lymphoblastoid cells, MultiTox-Fluor live-cell protease fluorescence; series mostly up to 92.2 µM;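 also: 0% = DMSO only and full loss = 92 µM tetraoctylammonium bromide; cytotoxic hits lower the live-cell protease signal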
Method in brief: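 LYMP1-003 human lymphoblastoid cells (2500/well) in complete medium were preincubated 5 hr at 37 C, then exposed to compounds for 16 hr at 37 C. Live-cell protease cleavage of GF-AFC read by fluorescence (Ex/Em 405/510); AC50 from Hill fits.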

[12] = Cell Viability - LYMP2-003 (AID 965); settings: LYMP2-003 lymphoblastoid cell viability; series mostly up to 92.2 µM;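 also: cells exposed to compounds for 24 h before reading; 0% = DMSO only and full effect = 92 µM tetraoctylammonium bromide; nearly all actives have a fitted effect of over 50% in size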
Method in brief: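 Human lymphoblastoid LYMP2-003 cells, 2500/well, exposed to compounds for 24 h at 37 C in complete medium. Viability read as intracellular ATP by CellTiter-Glo luminescence; AC50 from Hill-equation fits of qHTS concentration-response data.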

[13] = Cell Viability - LYMP2-013 (AID 970); settings: LYMP2-013 lymphoblastoid cells viability; series mostly up to 92.2 µM;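 also: 0% = DMSO only and full inhibition = tetraoctylammonium bromide control; nearly all actives have a fitted effect of over 55% in size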
Method in brief: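 Human lymphoblastoid cells, 2500/well, were preincubated 5 hr at 37 C, then treated with compounds for 24 hr at 37 C in complete medium. Intracellular ATP was read by CellTiter-Glo luminescence; AC50 from Hill-equation fits of concentration-response data.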

[14] = Cell Viability - LYMP2-015 (AID 971); settings: LYMP2-015 lymphoblastoid cell viability; series mostly up to 92.2 µM;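 also: 0% = DMSO only and full effect = 92 µM tetraoctylammonium bromide; nearly all actives have a fitted effect of over 55% in size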
Method in brief: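 Human lymphoblastoid cells (2500/well) in complete medium were preincubated 5 hr at 37 C, then compound-treated 24 hr at 37 C. Intracellular ATP was read by CellTiter-Glo luminescence after 30 min at room temperature; AC50 came from Hill-equation concentration-response fits.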

[15] = Cell Viability - LYMP2-017 (AID 972); settings: LYMP2-017 lymphoblastoid cell viability; series mostly up to 92.2 µM; also: % is scaled to controls: 0 for no effect and ±100 for the full control effect; nearly all actives have a fitted effect of over 55% in size
Method in brief: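 Human lymphoblastoid cells (2500/well) were seeded in complete medium, held 5 hr at 37 C, then exposed to compounds for 24 hr at 37 C. Intracellular ATP was read by CellTiter-Glo luminescence after 30 min at room temperature, with AC50 values from Hill-equation fits.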

[16] = Cell Viability - LYMP2-007 (AID 979); settings: LYMP2-007 lymphoblastoid cell viability; series mostly up to 92.2 µM;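 also: cells exposed to compound for 24 h before reading; 0% = DMSO only and the negative end = 92 µM tetraoctylammonium bromide; nearly all actives have a fitted effect of over 60% in size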
Method in brief: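 Human lymphoblastoid cells (2500/well) were plated in complete medium, incubated 5 hr at 37 C, then exposed to compounds for 24 hr at 37 C. Intracellular ATP was read by CellTiter-Glo luminescence after 30 min at room temperature; AC50 from Hill fits.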

[17] = qHTS Assay for Identification of Small Molecule Inducers of Hypoxia Response (AID 2120; active = well fitted curve in the direction sought with a large enough effect in the signal ratio, with a control signal flat, not every such curve was filed as active; the % refers to the signal ratio; also: 0% is about no effect); settings: hypoxia response reporter cells, beta-lactamase ratio readout; series mostly up to 104 µM
Method in brief: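 HRE-beta-lactamase reporter in CellSensor HRE-bla ME-180 cells, 2500 cells/well in Opti-MEM with 0.5% dialyzed FBS; compounds tested as titration series, 17 h at 37 degrees C. CCF4 substrate 2.5 h at room temperature; AC50 from 460/530 nm ratio.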

[18] = biological target: Peroxisome proliferator-activated receptor alpha (Homo sapiens) (UniProt Q07869); assay: qHTS assay for small molecule agonists of the peroxisome proliferator-activated receptor alpha (PPARalpha) signaling pathway (AID 651778); settings: PathHunter PPARalpha complementation, chemiluminescence, 6 h; stronger effect = higher value; also: % of control where 0% means no effect
Peroxisome proliferator-activated receptor alpha (Homo sapiens), sequence (Q07869 whole entry, looked up): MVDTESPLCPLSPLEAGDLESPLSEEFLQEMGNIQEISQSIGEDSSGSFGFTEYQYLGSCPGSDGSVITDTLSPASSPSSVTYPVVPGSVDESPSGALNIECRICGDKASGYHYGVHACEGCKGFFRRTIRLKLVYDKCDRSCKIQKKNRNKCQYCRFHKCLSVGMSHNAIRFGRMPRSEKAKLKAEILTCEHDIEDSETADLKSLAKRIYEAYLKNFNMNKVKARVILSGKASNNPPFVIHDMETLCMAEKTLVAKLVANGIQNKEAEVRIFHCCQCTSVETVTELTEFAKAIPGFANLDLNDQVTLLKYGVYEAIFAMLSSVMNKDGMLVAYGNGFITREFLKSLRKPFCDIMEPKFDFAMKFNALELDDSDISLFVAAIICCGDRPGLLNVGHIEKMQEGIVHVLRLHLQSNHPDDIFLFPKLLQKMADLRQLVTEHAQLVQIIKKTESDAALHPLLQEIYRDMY
Method in brief: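 Chemiluminescence from complemented enzyme reported PPARalpha activation in cells after 6 hr of compound treatment at 37 C. The detection reagent was incubated for 60 min at room temperature, and compounds were scored as agonists.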

[19] = qHTS assay for small molecule agonists of the antioxidant response element (ARE) signaling pathway measured by Nrf2-dependant transcriptional activity - cell viability counter screen (AID 720653; active = well fitted curve in the direction sought with a large enough effect in the repeat runs; an effect the other way counts as inactive or inconclusive; also: % is scaled to controls: 0 for no effect and ±100 for the full control effect); settings: ARE-bla HepG2 viability, CellTiter-Glo ATP luminescence, 16 h; stronger effect = lower value
Method in brief: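 Cytotoxicity counter screen: intracellular ATP quantified by CellTiter-Glo luminescence in the same ARE-bla HepG2 plates, after 16 h compound exposure and a 2 h beta-lactamase substrate step.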

[20] = qHTS assay for cell viability of the p53RE-bla HCT-116 cell line (AID 743292); settings: p53RE-bla HCT-116 viability, ATP luminescence, 16 h; series mostly up to 95 µM; also: % is scaled to controls: 0 for no effect and ±100 for the full control effect; nearly all actives have a fitted effect of over 55% in size
Method in brief: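 Luminescent ATP quantitation (CellTiter-Glo) served as the viability read-out; reagent was added after 16 h compound exposure at 37 C and read after 30 min at room temperature. Cells: p53RE-bla HCT-116, 4,000 per well.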

OCCOCCO
inactive: Potency [1] > 92 µM | Potency [2] | outcome [3] | outcome [4] | outcome [5] | Potency [6] | caspase-3 activation [7] 3.16% | Potency [8] | outcome [9] | outcome [10] | outcome [11] | Potency [12] | Potency [13] | Potency [14] | Potency [15] | Potency [16] | Potency [17] | max response [18] -3.41% | max response [19] -0.406% | Potency [20]

O=[N+]([O-])c1cccc2c([N+](=O)[O-])cccc12
inactive: Potency [1] > 92 µM | Potency [2] | outcome [3] | outcome [4] | outcome [5] | Potency [6] | caspase-3 activation [7] -0.427% | Potency [8] | outcome [9] | outcome [10] | outcome [11] | Potency [12] | Potency [13] | Potency [14] | Potency [15] | Potency [16] | Potency [17] | max response [18] -0.14% | max response [19] 5.81% | Potency [20]

O=C(O)CCl
inactive: Potency [1] > 92 µM | Potency [2] | outcome [3] | outcome [4] | outcome [5] | Potency [6] | caspase-3 activation [7] -1.43% | Potency [8] | outcome [9] | outcome [10] | outcome [11] | Potency [12] | Potency [13] | Potency [14] | Potency [15] | Potency [16] | Potency [17] | max response [18] -6.37% | max response [19] 1.47% | Potency [20]

Nc1ccc([N+](=O)[O-])cc1[N+](=O)[O-]
inactive: Potency [1] > 92 µM | Potency [2] | outcome [3] | outcome [4] | outcome [5] | Potency [6] | caspase-3 activation [7] -0.459% | Potency [8] | outcome [9] | outcome [10] | outcome [11] | Potency [12] | Potency [13] | Potency [14] | Potency [15] | Potency [16] | Potency [17] | max response [18] -8.48% | max response [19] -10.3% | Potency [20]

CC(C)(Cl)Cl
inactive: Potency [1] > 92 µM | Potency [2] | outcome [3] | outcome [4] | outcome [5] | Potency [6] | caspase-3 activation [7] 0.825% | Potency [8] | outcome [9] | outcome [10] | outcome [11] | Potency [12] | Potency [13] | Potency [14] | Potency [15] | Potency [16] | Potency [17] | max response [18] -2.59% | max response [19] -1.91% | Potency [20]

CCCCNC(=O)n1c(NC(=O)OC)nc2ccccc21
inactive: Potency [1] > 92 µM | outcome [3] | outcome [4] | outcome [5] | Potency [6] | caspase-3 activation [7] -2.55% | Potency [8] | outcome [9] | outcome [10] | outcome [11] | Potency [12] | Potency [13] | Potency [14] | Potency [15] | Potency [16] | Potency [17] | max response [18] 0.197% and 0.6% | max response [19] 2.42% and 7.38% | Potency [20]
